# Measured values as given in the supplement of paper PMC13380429.
# Columns and labels:
# [1] = system: Vero E6 infected with SARS-CoV-2; test: morphology score (similarity to uninfected cells); higher = more like uninfected cells; conditions: 24 h
# [2] = system: Vero E6 infected with SARS-CoV-2; test: SARS-CoV-2 infection rate relative to infected DMSO; higher = more infection, active = 60 or less; conditions: 24 h
SMILES,morphology score [1],SARS-CoV-2 infection rate [2]
CC#CCOC(=O)c1c(C)nc2sc3c(c2c1N)CCC(O)C3 (configuration not stated) (10 µM),0.151,93% (inactive)
Cc1c[nH]c(=O)n(CCCN2CCN(c3ccccc3OCC(F)(F)F)CC2)c1=O (10 µM),0.0456,111% (inactive)
COC(=O)N1CCN(Cc2cccc(NC(=O)Nc3ccc(C)nc3)c2F)CC1 [omecamtiv-mecarbil] (10 µM),0.272,99% (inactive)
CNC(=O)c1ccccc1Nc1cc(Nc2ccc(N3CCOCC3)cc2OC)ncc1C(F)(F)F (10 µM),-0.0543,111% (inactive)
O=C(NCC1(N2CCN(c3ccccc3)CC2)CCOCC1)c1cccnc1Sc1ccccc1 (10 µM),-0.047,112% (inactive)
CCn1ccnc1CC1COc2ccccc2O1 (configuration not stated) [imiloxan] (10 µM),-0.00924,99% (inactive)
NCCC[C@H](N)C(=O)O [ornithine] (10 µM),0.101,96.5% (inactive)
CCOC(=O)C1=C[C@@H](OC(CC)CC)[C@H](NC(C)=O)[C@@H](N)C1 [oseltamivir-phosphate] (10 µM),0.239,85.5% (inactive)
CCCCCCCN(CC)CCC[C@@H](O)c1ccc(NS(C)(=O)=O)cc1 (racemic) [ibutilide] (10 µM),0.189,107% (inactive)
CC1COc2c(N3CCN(C)CC3)c(F)cc3c(=O)c(C(=O)O)cn1c23 (configuration not stated) [ofloxacin] (10 µM),0.0901,104% (inactive)
Cc1cc(Cl)ccc1OCCCC(=O)NO [droxinostat] (10 µM),0.199,90% (inactive)
